Each compound was assayed on JAK2(JH1domain-catalytic).
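Note: kd values determined as follow-up on hits from a single-replicate KINOMEscan panel screen.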

| Structure (SMILES) | Kd [µM] |
| --- | --- |
| COc1cc(Nc2nccc(N3CCC(NC(=O)C(C)c4ccc(Cl)cc4)C3)n2)cc(OC)c1OC (centres unmarked) [GSK1379757] | 0.14 |
| COc1ccc(Nc2nccc(N3CCC(NS(=O)(=O)c4ccc(NC(C)=O)cc4)C3)n2)cc1 (centres unmarked) [GSK1379729] | 0.038 |
| O=c1cc(N2CCOCC2)nc2n(Cc3ccc(F)c(Cl)c3)ccn12 [GSK2297099] | > 10 |
| O=C(NCCNc1ccnc(Nc2ccc(F)cc2)n1)Nc1ccc2c(c1)OCO2 [GSK1379882] | 2 |
| COc1cc(Nc2nccc(N3CCC(NC(=O)C4COc5ccccc5O4)C3)n2)cc(OC)c1OC (centres unmarked) [GSK1379761] | 0.047 |

The compounds below were run on JAK3(JH1domain-catalytic).

| Structure (SMILES) | Kd [µM] |
| --- | --- |
| COc1cccc(C2=C(Nc3cccc(C(=O)O)c3)C(=O)NC2=O)c1 [SB-390770] | 0.48 |
| Cc1nc(N(C)[C@H]2CN(C(=O)CC#N)CC[C@H]2C)c2cc[nH]c2n1 | 0.14 |
| COc1cc(Nc2ccnc3ccc(C(F)(F)F)cc23)cc(OC)c1OC [GW577382] | > 10 |

— publication PMC5540273 (PLoS ONE, 2017)
